Residue numbers refer to the chain shown, from its start.
Tests used:
Assay in all cases: PBM; 200 nM protein, PBS
Settings in all cases: dsDNA, one strand shown
HOXC10 [1] = molecular target: HOXC10 (Homo sapiens, UniProt Q9NYD6 254-340)
NKX2-6 [2] = molecular target: T1, NKX2-6 (Homo sapiens, UniProt A6NCS4 118-204, R150C)
T1 sequence: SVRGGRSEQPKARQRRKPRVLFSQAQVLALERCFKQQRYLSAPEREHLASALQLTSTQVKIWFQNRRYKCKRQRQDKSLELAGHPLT

HOXC10 [3] = molecular target: HOXC10 (Homo sapiens, UniProt Q9NYD6 254-340, K271E)
ALX4 [4] = molecular target: ALX4 (Homo sapiens, UniProt Q9H161 200-286)
ALX4 [5] = molecular target: ALX4 (Homo sapiens, UniProt Q9H161 200-286, Q225E)
HOXB6 [6] = molecular target: HOXB6 (Homo sapiens, UniProt P17509 132-218, K202E)
PROP1 [7] = molecular target: PROP1 (Homo sapiens, UniProt O75360 56-141)
PROP1 [8] = molecular target: PROP1 (Homo sapiens, UniProt O75360 56-141, R99H)
PROP1 [9] = molecular target: PROP1 (Homo sapiens, UniProt O75360 56-141, F88S)
HOXB6 [10] = molecular target: HOXB6 (Homo sapiens, UniProt P17509 132-218)
HOXD13 [11] = molecular target: HOXD13 (Homo sapiens, UniProt P35453 263-343, T313R)
HOXD13 [12] = molecular target: HOXD13 (Homo sapiens, UniProt P35453 263-343)
HOXD13 [13] = molecular target: HOXD13 (Homo sapiens, UniProt P35453 263-343, T313A)
NKX2-6 [14] = molecular target: T2, NKX2-6 (Homo sapiens, UniProt A6NCS4 118-204)
T2 sequence: T1 sequence with C33R

NKX2-6 [15] = molecular target: T3, NKX2-6 (Homo sapiens, UniProt A6NCS4 118-204, F151L)
T3 sequence: T1 sequence with C33R, F34L

PITX2 = PITX2 (Homo sapiens, UniProt Q99697 72-157)

HOXC10 (Homo sapiens, UniProt Q9NYD6 254-340), sequence (Q9NYD6 254-340): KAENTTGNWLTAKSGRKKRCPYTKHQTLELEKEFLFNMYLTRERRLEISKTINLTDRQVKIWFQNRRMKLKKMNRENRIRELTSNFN
HOXC10 (Homo sapiens, UniProt Q9NYD6 254-340, K271E), sequence (Q9NYD6 254-340 K271E): as the sequence (Q9NYD6 254-340) above, with K18E counted along it
HOXD13 (Homo sapiens, UniProt P35453 263-343, T313R), sequence (P35453 263-343 T313R): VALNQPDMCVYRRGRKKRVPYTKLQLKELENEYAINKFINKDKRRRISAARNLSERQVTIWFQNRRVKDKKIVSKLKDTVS
HOXD13 (Homo sapiens, UniProt P35453 263-343), sequence (P35453 263-343): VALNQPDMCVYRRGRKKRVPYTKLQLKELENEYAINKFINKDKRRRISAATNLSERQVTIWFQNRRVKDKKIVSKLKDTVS
ALX4 (Homo sapiens, UniProt Q9H161 200-286), sequence (Q9H161 200-286): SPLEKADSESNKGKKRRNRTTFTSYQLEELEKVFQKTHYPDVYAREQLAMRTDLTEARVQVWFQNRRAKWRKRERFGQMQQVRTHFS
HOXD13 (Homo sapiens, UniProt P35453 263-343, T313A), sequence (P35453 263-343 T313A): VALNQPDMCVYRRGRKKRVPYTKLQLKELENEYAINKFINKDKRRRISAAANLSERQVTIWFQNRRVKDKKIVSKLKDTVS
ALX4 (Homo sapiens, UniProt Q9H161 200-286, Q225E), sequence (Q9H161 200-286 Q225E): as the sequence (Q9H161 200-286) above, with Q26E counted along it
HOXB6 (Homo sapiens, UniProt P17509 132-218), sequence (P17509 132-218): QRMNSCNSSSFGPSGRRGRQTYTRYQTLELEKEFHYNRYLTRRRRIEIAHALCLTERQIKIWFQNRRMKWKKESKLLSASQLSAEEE
PROP1 (Homo sapiens, UniProt O75360 56-141, R99H), sequence (O75360 56-141 R99H): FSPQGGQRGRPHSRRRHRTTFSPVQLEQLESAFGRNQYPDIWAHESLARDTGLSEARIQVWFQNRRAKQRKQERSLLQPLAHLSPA
PROP1 (Homo sapiens, UniProt O75360 56-141), sequence (O75360 56-141): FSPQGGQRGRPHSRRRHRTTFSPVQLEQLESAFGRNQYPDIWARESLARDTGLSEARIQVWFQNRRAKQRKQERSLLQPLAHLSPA
PROP1 (Homo sapiens, UniProt O75360 56-141, F88S), sequence (O75360 56-141 F88S): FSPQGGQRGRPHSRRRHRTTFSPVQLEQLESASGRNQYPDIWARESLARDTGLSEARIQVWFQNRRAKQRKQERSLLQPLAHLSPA
HOXB6 (Homo sapiens, UniProt P17509 132-218, K202E), sequence (P17509 132-218 K202E): as the sequence (P17509 132-218) above, with K71E counted along it

Sequence: GAGGCCTC
- binding signal (HOXC10 [1]): 10.1 upbm affinity estimate (log intensity, higher = more binding, comparable within an allelic series)
- binding signal (NKX2-6 [2]): 9.72 upbm affinity estimate (log intensity, higher = more binding, comparable within an allelic series)
- binding signal (HOXC10 [3]): 10.1 upbm affinity estimate (log intensity, higher = more binding, comparable within an allelic series)

Sequence: AGCGCTTG
- binding signal (HOXC10 [1]): 10 upbm affinity estimate (log intensity, higher = more binding, comparable within an allelic series)
- binding signal (ALX4 [4]): 7.96 upbm affinity estimate (log intensity, higher = more binding, comparable within an allelic series)
- binding signal (ALX4 [5]): 8.27 upbm affinity estimate (log intensity, higher = more binding, comparable within an allelic series)
- binding signal (HOXC10 [3]): 10.1 upbm affinity estimate (log intensity, higher = more binding, comparable within an allelic series)

Sequence: GGGGGGAA
- binding signal (HOXC10 [1]): 10 upbm affinity estimate (log intensity, higher = more binding, comparable within an allelic series)
- binding signal (HOXB6 [6]): 9 upbm affinity estimate (log intensity, higher = more binding, comparable within an allelic series)
- binding signal (HOXC10 [3]): 9.95 upbm affinity estimate (log intensity, higher = more binding, comparable within an allelic series)
- binding signal (PROP1 [7]): 6.74 upbm affinity estimate (log intensity, higher = more binding, comparable within an allelic series)
- binding signal (PROP1 [8]): 6.57 upbm affinity estimate (log intensity, higher = more binding, comparable within an allelic series)
- binding signal (PROP1 [9]): 6.2 upbm affinity estimate (log intensity, higher = more binding, comparable within an allelic series)
- binding signal (HOXB6 [10]): 9.07 upbm affinity estimate (log intensity, higher = more binding, comparable within an allelic series)

Sequence: CTGGTGGC
- binding signal (HOXC10 [1]): 9.99 upbm affinity estimate (log intensity, higher = more binding, comparable within an allelic series)
- binding signal (ALX4 [4]): 7.93 upbm affinity estimate (log intensity, higher = more binding, comparable within an allelic series)
- binding signal (ALX4 [5]): 8.14 upbm affinity estimate (log intensity, higher = more binding, comparable within an allelic series)
- binding signal (HOXC10 [3]): 10.1 upbm affinity estimate (log intensity, higher = more binding, comparable within an allelic series)

Sequence: TGTTACAA
- binding signal (HOXC10 [1]): 10.6 upbm affinity estimate (log intensity, higher = more binding, comparable within an allelic series)

Sequence: CCCCGGGC
- binding signal (HOXC10 [1]): 9.93 upbm affinity estimate (log intensity, higher = more binding, comparable within an allelic series)
- binding signal (HOXD13 [11]): 9.37 upbm affinity estimate (log intensity, higher = more binding, comparable within an allelic series)
- binding signal (HOXD13 [12]): 9.35 upbm affinity estimate (log intensity, higher = more binding, comparable within an allelic series)
- binding signal (HOXC10 [3]): 9.89 upbm affinity estimate (log intensity, higher = more binding, comparable within an allelic series)
- binding signal (HOXD13 [13]): 9.35 upbm affinity estimate (log intensity, higher = more binding, comparable within an allelic series)

Sequence: AATTGCAA
- binding signal (HOXC10 [1]): 11.1 upbm affinity estimate (log intensity, higher = more binding, comparable within an allelic series)
- binding signal (HOXC10 [3]): 11 upbm affinity estimate (log intensity, higher = more binding, comparable within an allelic series)

Sequence: CGCCCCGA
- binding signal (HOXC10 [1]): 10.1 upbm affinity estimate (log intensity, higher = more binding, comparable within an allelic series)
- binding signal (HOXC10 [3]): 9.97 upbm affinity estimate (log intensity, higher = more binding, comparable within an allelic series)

Sequence: GAAGCTGC
- binding signal (HOXC10 [1]): 10.1 upbm affinity estimate (log intensity, higher = more binding, comparable within an allelic series)
- binding signal (HOXC10 [3]): 10 upbm affinity estimate (log intensity, higher = more binding, comparable within an allelic series)

Sequence: ACGCTGGA
- binding signal (HOXC10 [1]): 9.94 upbm affinity estimate (log intensity, higher = more binding, comparable within an allelic series)
- binding signal (HOXC10 [3]): 10.1 upbm affinity estimate (log intensity, higher = more binding, comparable within an allelic series)

Sequence: GTCCCGCA
- binding signal (HOXC10 [1]): 10.1 upbm affinity estimate (log intensity, higher = more binding, comparable within an allelic series)
- binding signal (NKX2-6 [14]): 9.41 upbm affinity estimate (log intensity, higher = more binding, comparable within an allelic series)
- binding signal (HOXC10 [3]): 10.1 upbm affinity estimate (log intensity, higher = more binding, comparable within an allelic series)
- binding signal (NKX2-6 [15]): 9.36 upbm affinity estimate (log intensity, higher = more binding, comparable within an allelic series)

Sequence: AATGCTAT
- binding signal (HOXC10 [1]): 11 upbm affinity estimate (log intensity, higher = more binding, comparable within an allelic series)
- binding signal (HOXC10 [3]): 10.9 upbm affinity estimate (log intensity, higher = more binding, comparable within an allelic series)

Sequence: CCGAAGGA
- binding signal (HOXC10 [1]): 10 upbm affinity estimate (log intensity, higher = more binding, comparable within an allelic series)
- binding signal (HOXC10 [3]): 9.98 upbm affinity estimate (log intensity, higher = more binding, comparable within an allelic series)

Sequence: AGGGCCAG
- binding signal (HOXC10 [1]): 9.98 upbm affinity estimate (log intensity, higher = more binding, comparable within an allelic series)
- binding signal (HOXC10 [3]): 10 upbm affinity estimate (log intensity, higher = more binding, comparable within an allelic series)

Sequence: GCGGTGCC
- binding signal (HOXC10 [1]): 10 upbm affinity estimate (log intensity, higher = more binding, comparable within an allelic series)
- binding signal (HOXC10 [3]): 10 upbm affinity estimate (log intensity, higher = more binding, comparable within an allelic series)

Sequence: GCGAGTCC
- binding signal (HOXC10 [1]): 10.1 upbm affinity estimate (log intensity, higher = more binding, comparable within an allelic series)
- binding signal (HOXC10 [3]): 10.1 upbm affinity estimate (log intensity, higher = more binding, comparable within an allelic series)

Sequence: CTCTCCGA
- binding signal (HOXC10 [1]): 9.99 upbm affinity estimate (log intensity, higher = more binding, comparable within an allelic series)
- binding signal (HOXC10 [3]): 9.97 upbm affinity estimate (log intensity, higher = more binding, comparable within an allelic series)

Sequence: CTCGGGAA
- binding signal (HOXC10 [1]): 10.1 upbm affinity estimate (log intensity, higher = more binding, comparable within an allelic series)
- binding signal (HOXC10 [3]): 10 upbm affinity estimate (log intensity, higher = more binding, comparable within an allelic series)

Sequence: CGCCAGCG
- binding signal (HOXC10 [1]): 10 upbm affinity estimate (log intensity, higher = more binding, comparable within an allelic series)
- binding signal (HOXC10 [3]): 9.94 upbm affinity estimate (log intensity, higher = more binding, comparable within an allelic series)

Sequence: CATAAATA
- binding signal (HOXC10 [1]): 12.1 upbm affinity estimate (log intensity, higher = more binding, comparable within an allelic series)
- binding signal (HOXC10 [3]): 11.5 upbm affinity estimate (log intensity, higher = more binding, comparable within an allelic series)

Sequence: CCTTGCGA
- binding signal (HOXC10 [1]): 10 upbm affinity estimate (log intensity, higher = more binding, comparable within an allelic series)
- binding signal (HOXC10 [3]): 10.1 upbm affinity estimate (log intensity, higher = more binding, comparable within an allelic series)

Sequence: AACATTAT
- binding signal (HOXC10 [1]): 11.6 upbm affinity estimate (log intensity, higher = more binding, comparable within an allelic series)
- binding signal (HOXC10 [3]): 11.3 upbm affinity estimate (log intensity, higher = more binding, comparable within an allelic series)

Sequence: CGGCCCCG
- binding signal (HOXC10 [1]): 10.2 upbm affinity estimate (log intensity, higher = more binding, comparable within an allelic series)
- binding signal (HOXC10 [3]): 10.1 upbm affinity estimate (log intensity, higher = more binding, comparable within an allelic series)

Sequence: ACATAAGT
- binding signal (HOXC10 [1]): 10.9 upbm affinity estimate (log intensity, higher = more binding, comparable within an allelic series)
- binding signal (PITX2): 9.71 upbm affinity estimate (log intensity, higher = more binding, comparable within an allelic series)
- binding signal (HOXC10 [3]): 10.8 upbm affinity estimate (log intensity, higher = more binding, comparable within an allelic series)

Sequence: CGCTGGGC
- binding signal (HOXC10 [1]): 10 upbm affinity estimate (log intensity, higher = more binding, comparable within an allelic series)
- binding signal (NKX2-6 [14]): 9.13 upbm affinity estimate (log intensity, higher = more binding, comparable within an allelic series)
- binding signal (HOXC10 [3]): 9.98 upbm affinity estimate (log intensity, higher = more binding, comparable within an allelic series)
- binding signal (NKX2-6 [15]): 9.22 upbm affinity estimate (log intensity, higher = more binding, comparable within an allelic series)

Sequence: GCCTAATA
- binding signal (HOXC10 [1]): 11 upbm affinity estimate (log intensity, higher = more binding, comparable within an allelic series)
- binding signal (HOXC10 [3]): 10.9 upbm affinity estimate (log intensity, higher = more binding, comparable within an allelic series)

Sequence: ATATCAGG
- binding signal (HOXC10 [1]): 10.6 upbm affinity estimate (log intensity, higher = more binding, comparable within an allelic series)
- binding signal (HOXC10 [3]): 10.7 upbm affinity estimate (log intensity, higher = more binding, comparable within an allelic series)

Sequence: AACCTGCC
- binding signal (HOXC10 [1]): 10.1 upbm affinity estimate (log intensity, higher = more binding, comparable within an allelic series)
- binding signal (PITX2): 7.89 upbm affinity estimate (log intensity, higher = more binding, comparable within an allelic series)
- binding signal (HOXC10 [3]): 10.1 upbm affinity estimate (log intensity, higher = more binding, comparable within an allelic series)

Sequence: GACGATTA
- binding signal (HOXC10 [1]): 11.2 upbm affinity estimate (log intensity, higher = more binding, comparable within an allelic series)
- binding signal (HOXC10 [3]): 11.1 upbm affinity estimate (log intensity, higher = more binding, comparable within an allelic series)

Sequence: CGCCGGCC
- binding signal (HOXC10 [1]): 9.95 upbm affinity estimate (log intensity, higher = more binding, comparable within an allelic series)
- binding signal (HOXC10 [3]): 9.99 upbm affinity estimate (log intensity, higher = more binding, comparable within an allelic series)

Sequence: CACTGACG
- binding signal (HOXC10 [1]): 10 upbm affinity estimate (log intensity, higher = more binding, comparable within an allelic series)
- binding signal (HOXC10 [3]): 10.1 upbm affinity estimate (log intensity, higher = more binding, comparable within an allelic series)

Sequence: CCCGTAAA
- binding signal (HOXC10 [1]): 11.3 upbm affinity estimate (log intensity, higher = more binding, comparable within an allelic series)
- binding signal (HOXD13 [11]): 10.6 upbm affinity estimate (log intensity, higher = more binding, comparable within an allelic series)
- binding signal (HOXD13 [12]): 11.9 upbm affinity estimate (log intensity, higher = more binding, comparable within an allelic series)
- binding signal (HOXD13 [13]): 11.6 upbm affinity estimate (log intensity, higher = more binding, comparable within an allelic series)

Sequence: CGAGGAGC
- binding signal (HOXC10 [1]): 9.97 upbm affinity estimate (log intensity, higher = more binding, comparable within an allelic series)
- binding signal (HOXC10 [3]): 9.97 upbm affinity estimate (log intensity, higher = more binding, comparable within an allelic series)

Sequence: AGGCTTCC
- binding signal (HOXC10 [1]): 10.1 upbm affinity estimate (log intensity, higher = more binding, comparable within an allelic series)
- binding signal (HOXC10 [3]): 10.1 upbm affinity estimate (log intensity, higher = more binding, comparable within an allelic series)

Sequence: CTTCGACC
- binding signal (HOXC10 [1]): 9.95 upbm affinity estimate (log intensity, higher = more binding, comparable within an allelic series)
- binding signal (HOXC10 [3]): 10 upbm affinity estimate (log intensity, higher = more binding, comparable within an allelic series)

Sequence: ACGCGAGC
- binding signal (HOXC10 [1]): 10.1 upbm affinity estimate (log intensity, higher = more binding, comparable within an allelic series)
- binding signal (HOXC10 [3]): 10.1 upbm affinity estimate (log intensity, higher = more binding, comparable within an allelic series)

Sequence: AAATAAAA
- binding signal (HOXC10 [1]): 11.9 upbm affinity estimate (log intensity, higher = more binding, comparable within an allelic series)
- binding signal (HOXC10 [3]): 11.1 upbm affinity estimate (log intensity, higher = more binding, comparable within an allelic series)

Sequence: ACGAAGCT
- binding signal (HOXC10 [1]): 10 upbm affinity estimate (log intensity, higher = more binding, comparable within an allelic series)
- binding signal (HOXC10 [3]): 10.1 upbm affinity estimate (log intensity, higher = more binding, comparable within an allelic series)

Sequence: AGGCTTCG
- binding signal (HOXC10 [1]): 9.94 upbm affinity estimate (log intensity, higher = more binding, comparable within an allelic series)
- binding signal (HOXC10 [3]): 10 upbm affinity estimate (log intensity, higher = more binding, comparable within an allelic series)

Sequence: CGTGAATA
- binding signal (HOXC10 [1]): 10.7 upbm affinity estimate (log intensity, higher = more binding, comparable within an allelic series)
- binding signal (HOXC10 [3]): 10.7 upbm affinity estimate (log intensity, higher = more binding, comparable within an allelic series)
